In PubChem BioAssay (EPA / NIEHS):
Calls of active or inactive are those of the source. Rule for the calls: active = hit-call score of the fitted dose curve at least 0.9, where 1 is the maximum; inactive = score below 0.9.

Columns and labels:
[1] = read-out: Matrix Metallopeptidase 1 (MMP1), MMP1 (gene 4312); test: BSK_hDFCGF_MMP1: BioMAP Diversity Plus: hDFCGF Assay for Matrix Metallopeptidase 1 (MMP1) Biomarker Activity (AID 2283064); conditions: primary human foreskin fibroblasts; actives raise or lower the signal
In short: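 Primary human foreskin fibroblasts exposed to chemicals for 24 h; MMP1 measured by ELISA. Cytotoxicity tracked by SRB staining in parallel cultures; bidirectional fit relative to DMSO.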

[2] = read-out: Vascular cell adhesion molecule 1 (VCAM1), VCAM1 (gene 7412); test: BSK_hDFCGF_VCAM1: BioMAP Diversity Plus: hDFCGF Assay for Vascular cell adhesion molecule 1 (VCAM1) Biomarker Activity (AID 2283065); conditions: primary human foreskin fibroblasts; actives raise or lower the signal
In short: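 ELISA readout of VCAM-1 on human dermal fibroblast primary cultures, 24 h after chemical exposure. Gain or loss of signal fitted in both directions against DMSO baseline.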

[3] = read-out: Plasminogen activator inhibitor-1 (PAI1), SERPINE1 (gene 5054); test: BSK_hDFCGF_PAI1: BioMAP Diversity Plus: hDFCGF Assay for Plasminogen activator inhibitor-1 (PAI1) Biomarker Activity (AID 2283066); conditions: primary human foreskin fibroblasts; actives raise or lower the signal
In short: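 Human foreskin fibroblasts in the hDFCGF system were dosed with compound for 24 h; PAI-1 was quantified by ELISA. Bidirectional curve fitting used DMSO as negative control and baseline.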

[4] = read-out: Intercellular Adhesion Molecule 1 (ICAM1), ICAM1 (gene 3383); test: BSK_KF3CT_ICAM1: BioMAP Diversity Plus: KF3CT Assay for Intercellular Adhesion Molecule 1 (ICAM1) Biomarker Activity (AID 2283067); conditions: primary human keratinocytes with fibroblasts; actives raise or lower the signal
In short: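 Cell-surface ICAM-1 was measured by ELISA 24 h after dosing primary human skin keratinocytes co-cultured with fibroblasts. Parallel SRB staining tracked overt cytotoxicity. Gain or loss of signal was fitted relative to DMSO.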

[5] = read-out: Interferon-gamma inducible Protein 10 (IP10), CXCL10 (gene 3627); test: BSK_KF3CT_IP10: BioMAP Diversity Plus: KF3CT Assay for Interferon-gamma inducible Protein 10 (IP10) Biomarker Activity (AID 2283068); conditions: primary human keratinocytes with fibroblasts; actives raise or lower the signal
In short: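 In a primary skin co-culture of keratinocytes and fibroblasts, IP-10 is quantified by ELISA at 24 h after dosing. SRB staining of parallel wells monitors overt toxicity. Curves are fitted both directions against DMSO.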

[6] = BSK_KF3CT_SRB: Viability Assessment in the BioMAP Diversity Plus: KF3CT Assay (AID 2283069); conditions: primary human keratinocytes with fibroblasts;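 note: total protein by sulforhodamine B staining as a cytotoxicity measure; read 24 h after compound addition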
In short: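 Human keratinocyte and foreskin fibroblast co-culture exposed to chemical for 24 h. Total protein measured in parallel cultures by 0.1% sulforhodamine B staining after 10% TCA fixation, read at 560 nm; bidirectional fit relative to DMSO.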

[7] = read-out: Interleukin-1 alpha (IL1a), IL1A (gene 3552); test: BSK_KF3CT_IL1a: BioMAP Diversity Plus: KF3CT Assay for Interleukin-1 alpha (IL1a) Biomarker Activity (AID 2283070); conditions: primary human keratinocytes with fibroblasts; actives raise or lower the signal
In short: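 Primary human keratinocyte plus foreskin fibroblast co-culture, dosed and measured at 24 h in 96-well plates. IL-1a level quantified by ELISA; bidirectional fit relative to DMSO.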

[8] = read-out: TIMP metallopeptidase inhibitor 2 (TIMP2), TIMP2 (gene 7077); test: BSK_KF3CT_TIMP2: BioMAP Diversity Plus: KF3CT Assay for TIMP metallopeptidase inhibitor 2 (TIMP2) Biomarker Activity (AID 2283071); conditions: primary human keratinocytes with fibroblasts; actives raise or lower the signal
In short: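 Human primary keratinocyte/foreskin fibroblast co-culture dosed with chemical and sampled at 24 h. TIMP-2 levels quantified by ELISA; bidirectional fitting against DMSO negative control as baseline.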

[9] = read-out: C-C motif chemokine 2 (Homo sapiens) (UniProt P13500); test: BSK_KF3CT_MCP1: BioMAP Diversity Plus: KF3CT Assay for Monocyte Chemoattractant Protein 1 (MCP1/CCL2) Biomarker Activity (AID 2283073); conditions: primary human keratinocytes with fibroblasts; actives raise or lower the signal
In short: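 ELISA read-out of MCP-1, 24 h post-dose, in primary human skin keratinocytes co-cultured with fibroblasts. Parallel SRB staining monitors cytotoxicity; changes fitted both directions relative to DMSO.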

[10] = read-out: urokinase plasminogen activator (uPA), PLAU (gene 5328); test: BSK_KF3CT_uPA: BioMAP Diversity Plus: KF3CT Assay for urokinase plasminogen activator (uPA) Biomarker Activity (AID 2283075); conditions: primary human keratinocytes with fibroblasts; actives raise or lower the signal
In short: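 Primary human keratinocyte/foreskin fibroblast co-culture exposed to chemical; uPA measured by ELISA at 24 h. Bidirectional fit versus DMSO, with parallel SRB total-protein staining for cytotoxicity.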

CD40, CD40 (gene 958) = test: BSK_LPS_CD40: BioMAP Diversity Plus: LPS Assay for CD40 Biomarker Activity (AID 2283076); conditions: primary human HUVEC with PBMC; actives raise or lower the signal
In short: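 In the LPS system of human endothelial cells with peripheral blood mononuclear cells, CD40 levels were read by ELISA 24 h post-treatment. Signal changes in either direction were fitted against the DMSO baseline, with parallel SRB protein staining.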

[11] = read-out: E-selectin (Homo sapiens) (UniProt P16581); test: BSK_LPS_Eselectin: BioMAP Diversity Plus: LPS Assay for Eselectin Biomarker Activity (AID 2283077); conditions: primary human HUVEC with PBMC; actives raise or lower the signal
In short: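 E-selectin ELISA on LPS-stimulated endothelial cell/PBMC co-cultures, read 24 h post-treatment; gains and losses fitted against DMSO. Parallel SRB staining (0.1% SRB after 10% TCA fixation, 560 nm) flags overt cytotoxicity.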

[12] = read-out: Interleukin-8 (IL8), CXCL8 (gene 3576); test: BSK_LPS_IL8: BioMAP Diversity Plus: LPS Assay for Interleukin-8 (IL8) Biomarker Activity (AID 2283078); conditions: primary human HUVEC with PBMC; actives raise or lower the signal
In short: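 ELISA read-out of IL-8 after 24 h chemical treatment of LPS-activated endothelial/PBMC human primary co-cultures. Changes either up or down relative to DMSO; overt cytotoxicity checked by sulforhodamine B staining in parallel wells.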

[13] = BSK_LPS_SRB: Viability Assessment in the BioMAP Diversity Plus: LPS Assay (AID 2283079); conditions: primary human HUVEC with PBMC;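 note: total protein by sulforhodamine B absorbance as a cytotoxicity measure; measured one day after compound addition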
In short: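 SRB viability endpoint: cells fixed with 10% TCA, stained with 0.1% SRB, read at 560 nm, 24 h post-dose. HUVEC/PBMC co-culture; signal change in either direction scored relative to DMSO.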

[14] = read-out: Interleukin-1 alpha (IL1a), IL1A (gene 3552); test: BSK_LPS_IL1a: BioMAP Diversity Plus: LPS Assay for Interleukin-1 alpha (IL1a) Biomarker Activity (AID 2283080); conditions: primary human HUVEC with PBMC; actives raise or lower the signal
In short: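 Readout is IL-1a level by ELISA, 24 h post-dose, fitted as gain or loss relative to DMSO. System: LPS-activated human primary co-culture of vascular endothelium and peripheral blood mononuclear cells, with parallel SRB total-protein cytotoxicity.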

[15] = read-out: Monocyte Chemoattractant Protein-1 (MCP1), CCL2 (gene 6347); test: BSK_LPS_MCP1: BioMAP Diversity Plus: LPS Assay for Monocyte Chemoattractant Protein-1 (MCP1) Biomarker Activity (AID 2283081); conditions: primary human HUVEC with PBMC; actives raise or lower the signal
In short: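 Secreted MCP-1 read by ELISA at 24 h post-dosing in an LPS-activated co-culture of endothelial cells with peripheral blood mononuclear cells. Fits run in both directions, DMSO as baseline; parallel SRB staining tracks overt cytotoxicity.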

[16] = BSK_LPS_PGE2: BioMAP Diversity Plus: LPS Assay for Prostaglandin E2 (PGE2) Biomarker Activity (AID 2283082); conditions: primary human HUVEC with PBMC; actives raise or lower the signal
In short: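 HUVEC plus PBMC co-culture stimulated with LPS; secreted PGE2 quantified by ELISA 24 h after chemical dosing. Activity fitted bidirectionally against DMSO as negative control and baseline; parallel SRB total-protein staining served as cytotoxicity check.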

[17] = read-out: Macrophage colony-stimulating factor (MCSF), CSF1 (gene 1435); test: BSK_LPS_MCSF: BioMAP Diversity Plus: LPS Assay for Macrophage colony-stimulating factor (MCSF) Biomarker Activity (AID 2283083); conditions: primary human HUVEC with PBMC; actives raise or lower the signal
In short: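 Bidirectional fitting against DMSO was applied to M-CSF levels read by ELISA at 24 h post-dose. The system pairs human umbilical vein endothelium with peripheral blood mononuclear cells; parallel SRB staining tracked cytotoxicity.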

[18] = read-out: Transforming growth factor beta 1 (TGFb1), TGFB1 (gene 7040); test: BSK_KF3CT_TGFb1: BioMAP Diversity Plus: KF3CT Assay for Transforming growth factor beta 1 (TGFb1) Biomarker Activity (AID 2283072); conditions: primary human keratinocytes with fibroblasts; actives raise or lower the signal
In short: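 Human keratinocyte plus foreskin fibroblast primary co-culture, dosed with chemical for 24 h. TGF-b1 quantified by ELISA. Activity fitted bidirectionally against DMSO negative control as baseline.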

Chain of E-selectin (Homo sapiens) (P16581 whole entry, looked up): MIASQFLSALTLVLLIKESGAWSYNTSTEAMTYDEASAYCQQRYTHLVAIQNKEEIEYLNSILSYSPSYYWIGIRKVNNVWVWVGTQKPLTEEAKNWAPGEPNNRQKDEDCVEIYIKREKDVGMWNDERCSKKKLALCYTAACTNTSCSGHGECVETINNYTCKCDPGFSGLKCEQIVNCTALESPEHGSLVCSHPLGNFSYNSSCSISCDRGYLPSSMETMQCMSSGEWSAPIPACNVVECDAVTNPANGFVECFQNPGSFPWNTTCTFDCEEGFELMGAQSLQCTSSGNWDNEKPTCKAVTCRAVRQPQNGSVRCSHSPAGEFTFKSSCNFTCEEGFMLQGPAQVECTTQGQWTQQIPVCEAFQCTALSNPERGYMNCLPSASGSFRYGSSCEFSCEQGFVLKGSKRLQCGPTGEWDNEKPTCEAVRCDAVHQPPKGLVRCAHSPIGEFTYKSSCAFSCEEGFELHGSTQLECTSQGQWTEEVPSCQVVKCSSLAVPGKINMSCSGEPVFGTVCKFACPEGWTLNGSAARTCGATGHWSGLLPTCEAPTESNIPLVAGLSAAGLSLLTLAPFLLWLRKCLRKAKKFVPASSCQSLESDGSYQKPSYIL

Cc1c([N+](=O)[O-])c(C)c([N+](=O)[O-])c(C(C)(C)C)c1[N+](=O)[O-]
outcome [1]: inactive | outcome [2]: inactive | AC50 [3]: 29.5 µM (active) | outcome [4]: inactive | AC50 [5]: 32.4 µM (active) | outcome [6]: inactive | outcome [7]: inactive | outcome [8]: inactive | AC50 [9]: 34 µM (active) | outcome [10]: inactive | outcome (CD40, CD40 (gene 958)): inactive | outcome [11]: inactive | outcome [12]: inactive | outcome [13]: inactive | AC50 [14]: 11.4 µM (active) | outcome [15]: inactive | outcome [16]: inactive | outcome [17]: inactive

Cc1cccc(OP(=O)(Oc2cccc(C)c2)Oc2cccc(C)c2)c1
outcome [1]: inactive | AC50 [3]: 0.0473 µM (active) | outcome [4]: inactive | outcome [5]: inactive | outcome [6]: inactive | outcome [7]: inactive | outcome [8]: inactive | outcome [18]: inactive | outcome [9]: inactive | outcome [10]: inactive | outcome (CD40, CD40 (gene 958)): inactive | outcome [11]: inactive | outcome [12]: inactive | outcome [13]: inactive | outcome [14]: inactive | outcome [15]: inactive | outcome [16]: inactive | outcome [17]: inactive

CN(C)C(=S)S
AC50 [1]: 36.9 µM (active) | AC50 [3]: 33.6 µM (active) | outcome [4]: inactive | outcome [5]: inactive | outcome [6]: inactive | outcome [7]: inactive | outcome [8]: inactive | outcome [10]: inactive | outcome (CD40, CD40 (gene 958)): inactive | outcome [11]: inactive | outcome [12]: inactive | outcome [13]: inactive | outcome [14]: inactive | outcome [15]: inactive | outcome [16]: inactive | outcome [17]: inactive
